{
  "source": "PubChem BioAssay AID624116",
  "about": "(National Center for Advancing Translational Sciences (NCATS), 2012)",
  "note": "Results filed as inconclusive are left out. Values without a mark were called inactive. Active and inactive are the calls of the source. Calls come from the whole dose curve; as a rule, active = well fitted activation curve with a large enough effect; inconclusive = small, poorly fitted or top-dose-only effect; inactive = no such curve, though single readings can be large or run the other way. Potency is the fitted concentration of half-maximal effect.",
  "data": [
    {"test": "qHTS Assay for Rab9 Promoter Activators: Hit Validation Using Renilla Luciferase Read-Out for Rab9; for activation, negative = inhibition: % of control where 0% means no effect", "conditions": "Huh7 Rab9 promoter Renilla luciferase reporter, 24 h; series mostly up to 76.9 µM; activation, negative = inhibition: at the top concentration", "outline": "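Huh7 cells stably carrying promoter-luciferase reporter, exposed to compound for 24 h at 37 deg C. Luminescence read 10 min after adding luciferase detection reagent at room temperature.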", "units": {"activation, negative = inhibition": "%"}, "values": [
      {"smiles": "O=C(CSc1nnc(-c2ccc([N+](=O)[O-])cc2)o1)Nc1ccccn1", "activation, negative = inhibition": -5.92},
      {"smiles": "CCOC(=O)c1cc2sccc2n1CC(=O)N1CCCc2ccccc21", "activation, negative = inhibition": -0.541},
      {"smiles": "O=C(C1COc2ccccc2O1)N1CCN(S(=O)(=O)c2ccccc2)CC1", "note": "(configuration not stated)", "activation, negative = inhibition": -3.31},
      {"smiles": "O=C(CN1C(=O)COc2ccc(Cl)cc21)NCC1CCCO1", "note": "(configuration not stated)", "activation, negative = inhibition": 9.31},
      {"smiles": "CCOC(=O)c1ccc(NC(=O)Oc2cc(C)c(Cl)cc2C(C)C)cc1", "activation, negative = inhibition": -0.506},
      {"smiles": "CC(=O)NC(=S)Nc1ccc2oc(-c3cc(F)c(F)cc3Cl)nc2c1", "activation, negative = inhibition": -6.34},
      {"smiles": "Cc1ccc2nc(Nc3ccc(Cl)cc3)c3nncn3c2c1", "activation, negative = inhibition": -9.4},
      {"smiles": "COc1cccc(C2Nc3ccccc3NC3=C2C(=O)CC(C)(C)C3)c1", "note": "(configuration not stated)", "activation, negative = inhibition": -7.96},
      {"smiles": "Cc1ccc(S(=O)(=O)N2CCN(c3cnn(C)c(=O)c3Cl)CC2)cc1", "activation, negative = inhibition": -1.64},
      {"smiles": "Cc1ccc(NC(=O)COC(=O)C2C3CC4OC(=O)C2C4C3)cc1Cl", "note": "(configuration not stated)", "activation, negative = inhibition": -1.3},
      {"smiles": "O=C(CCNC(=O)c1ccc(Br)o1)NCc1ccc(Cl)cc1", "activation, negative = inhibition": -1.43},
      {"smiles": "CC(C)(C)NC(=S)NNC(=O)c1ccc2ncccc2c1", "activation, negative = inhibition": -21.4},
      {"smiles": "CCOC(=O)c1csc(COc2ccc(OC)cc2)n1", "activation, negative = inhibition": -3.06},
      {"smiles": "COc1ccc(C(=O)OCC(=O)N2CCCC2=O)c(OC)c1", "activation, negative = inhibition": 0.637},
      {"smiles": "O=C(CCS(=O)(=O)c1ccccc1)Nc1ccc(-c2nc3ccccc3s2)cc1", "activation, negative = inhibition": 4.91},
      {"smiles": "Cc1cc(C)c2c(N)c(C(=O)Nc3ccc([N+](=O)[O-])cc3)sc2n1", "activation, negative = inhibition": -4.2},
      {"smiles": "CCN(CC(=O)N(CC(C)C)c1c(N)n(CC(C)C)c(=O)[nH]c1=O)Cc1nc2ccccc2c(=O)[nH]1", "activation, negative = inhibition": -1.5},
      {"smiles": "NC(=O)C(=O)NN=C1C2CC3CC(C2)CC1C3", "activation, negative = inhibition": -4.68},
      {"smiles": "COc1ccc(NC(=O)Nc2ccc(Cc3ccncc3)cc2)cc1OC", "activation, negative = inhibition": -56.6},
      {"smiles": "COC(=O)c1cn(NC(=O)C2CCCCC2)c(=O)c2ccccc12", "activation, negative = inhibition": 0.264},
      {"smiles": "O=C(Nc1ccc(-c2nc3cccnc3s2)cc1)c1ccc(Cl)nc1", "activation, negative = inhibition": -11},
      {"smiles": "CCOC(=O)c1ccccc1NC(=O)CSc1nnc(Cc2cccn2C)n1-c1ccc(F)cc1", "Potency": "36.8 µM (active)"},
      {"smiles": "Nc1ccc(C(=O)Nc2ccccc2N)cc1", "Potency": "16.4 µM (active)"},
      {"smiles": "O=C(O)CSc1nnc(-c2ccncc2)n1CCc1ccccc1", "activation, negative = inhibition": 1.59},
      {"smiles": "O=C(CCCn1c(=O)oc2ccccc21)N1CCN(c2ccccn2)CC1", "activation, negative = inhibition": -4.46},
      {"smiles": "COc1cccc(C(C(=O)NC2CCCC2)N(CCC(C)C)C(=O)CCC(=O)Nc2cc(C)on2)c1", "note": "(configuration not stated)", "activation, negative = inhibition": 3.36},
      {"smiles": "COCCSc1ncnc2c1oc1nc3c(cc12)COC(C)(C)C3", "activation, negative = inhibition": -0.926},
      {"smiles": "O=C(COC(=O)c1ccc(-c2nnc(-c3ccccc3)o2)cc1)c1ccccc1", "activation, negative = inhibition": -3.43},
      {"smiles": "O=C(/C=C/c1ccco1)NCC1OCCc2ccccc21", "note": "(configuration not stated)", "activation, negative = inhibition": 10.4},
      {"smiles": "CCC(C)(C)NC(=O)C(c1ccc(OC)cc1)N(Cc1cccs1)C(=O)CCC(=O)Nc1cc(C)on1", "note": "(configuration not stated)", "activation, negative = inhibition": 6.22},
      {"smiles": "NC(=O)COC(=O)c1ccc2noc(-c3ccccc3)c2c1", "activation, negative = inhibition": -0.713},
      {"smiles": "NC(=O)C1(NC(=O)[C@@H]2CC3(CC(c4cccc(NC(=O)[C@@H]5CCC(=O)N5)c4)=NO3)CN2C(=O)c2ccccc2)CC1", "note": "(some centres not stated)", "activation, negative = inhibition": -2.9},
      {"smiles": "Nc1nc(SCCO)[nH]c(=O)c1NC(=O)c1ccco1", "activation, negative = inhibition": 5.9},
      {"smiles": "COc1ccc2oc(=O)c(C(=O)NC(C)c3ccccc3)cc2c1", "note": "(configuration not stated)", "activation, negative = inhibition": 6.37},
      {"smiles": "CCC(=O)NC(=S)Nc1ccc(N2CCOCC2)cc1", "activation, negative = inhibition": 16.5},
      {"smiles": "CCCCCCC(=O)Nc1ccc(C(=O)N/N=C/c2cccnc2)cc1", "activation, negative = inhibition": 4.77},
      {"smiles": "O=C(CSc1nnc(Cc2cc(=O)[nH]c(=O)[nH]2)n1-c1ccc(Cl)cc1)NC1CCCC1", "activation, negative = inhibition": -2.18}
    ]}
  ]
}
